PubChem BioAssay AID1159580 (chemical genetic matrix, 2015)
The campaign covered roughly 5,500 compounds. About 2,000 (36%) were called active. About 18% were inconclusive and are not listed. The list shows a part of the results. Unmarked numbers belong to inactive results. Cut-off read from the data, not from the text of the source: active = normalized growth mostly below about 0.91 (no sharp cut-off); inconclusive = no clear call, values can overlap the other calls; inactive = mostly above about 0.92.

Assay: chemical genetic growth profiling, strain panel (AID 1159580);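 note: tested at 20 µM; growth read once vehicle control cultures reached saturation at 30 °C; 1 = growth at the plate median or of vehicle wells; lower values mean less growth of the strain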
Conditions: S. cerevisiae deletion strains, growth OD

CC(C)=CCOc1c2occc2cc2ccc(=O)oc12
normalized growth (locus YJR066W, strain TOR1, active compounds read low): 0.891 | normalized growth (locus YKL009W, strain mrt4, active compounds read low): 0.844 (active) | normalized growth (locus YKL068W, active compounds read low): 0.898 (active) | normalized growth (locus YKL085W, strain MDH1 (second series), active compounds read low): 0.898 (active) | normalized growth (locus YKL085W, strain MDH1, active compounds read low): 0.898 (active) | normalized growth (locus YKL160W, strain elf1, active compounds read low): 0.898 (active) | normalized growth (locus YKL190W, strain CNB1, active compounds read low): 0.854 (active) | normalized growth (locus YKR001C, strain vps1, active compounds read low): 0.599 (active) | normalized growth (locus YKR026C, strain gcn3, active compounds read low): 0.905 (active) | normalized growth (locus YKR091W, strain srl3, active compounds read low): 0.929 (active) | normalized growth (locus YLL001W, strain dnm1, active compounds read low): 0.862 (active) | normalized growth (locus YLL026W, active compounds read low): 0.931 | normalized growth (locus YLL041C, strain sdh2, active compounds read low): 0.919 (active) | normalized growth (locus YLR027C, strain aat2, active compounds read low): 0.893 (active) | normalized growth (locus YLR039C, strain RIC1, active compounds read low): 0.429 (active) | normalized growth (locus YLR058C, strain SHM2, active compounds read low): 0.748 (active) | normalized growth (locus YLR102C, strain apc9, active compounds read low): 0.843 (active) | normalized growth (locus YLR113W, strain HOG1, active compounds read low): 1.02 | normalized growth (locus YLR221C, strain rsa3, active compounds read low): 0.821 (active) | normalized growth (locus YLR258W, strain gsy2, active compounds read low): 0.908 (active) | normalized growth (locus YLR262C, strain YPT6 (second series), active compounds read low): 0.749 (active) | normalized growth (locus YLR262C, strain YPT6, active compounds read low): 0.448 (active) | normalized growth (locus YLR268W, strain sec22, active compounds read low): 0.695 (active) | normalized growth (locus YLR320W, strain mms22, active compounds read low): 0.652 (active) | normalized growth (locus YLR330W, strain CHS5, active compounds read low): 0.507 (active) | normalized growth (locus YLR342W, strain FKS1 (second series), active compounds read low): 0.416 (active) | normalized growth (locus YLR342W, strain FKS1, active compounds read low): 0.86 (active) | normalized growth (locus YLR357W, strain rsc2, active compounds read low): 0.871 | normalized growth (locus YLR370C, strain arc18, active compounds read low): 0.906 (active) | normalized growth (locus YLR371W, strain rom2, active compounds read low): 0.582 (active) | normalized growth (locus YLR384C, strain iki3, active compounds read low): 0.9 (active) | normalized growth (locus YLR418C, strain cdc73, active compounds read low): 0.28 (active) | normalized growth (locus YML016C, strain PPZ1, active compounds read low): 0.875 (active) | normalized growth (locus YML032C, strain rad52, active compounds read low): 0.676 (active) | normalized growth (locus YML120C, strain ndi1, active compounds read low): 0.875 (active) | normalized growth (locus YML124C, strain tub3, active compounds read low): 0.827 (active) | normalized growth (locus YMR058W, strain fet3, active compounds read low): 0.886 (active) | normalized growth (locus YMR078C, strain ctf18, active compounds read low): 0.781 (active) | normalized growth (locus YMR125W, strain sto1, active compounds read low): 0.826 (active) | normalized growth (locus YMR129W, active compounds read low): 0.921 (active) | normalized growth (locus YMR205C, strain PFK2, active compounds read low): 0.817 (active) | normalized growth (locus YMR223W, strain ubp8, active compounds read low): 0.736 (active) | normalized growth (locus YMR231W, strain pep5, active compounds read low): 0.936 | normalized growth (locus YMR307W, strain GAS1, active compounds read low): 0.443 (active) | normalized growth (locus YNL067W, strain RPL9B, active compounds read low): 0.764 (active) | normalized growth (locus YNL071W, strain lat1, active compounds read low): 0.573 (active) | normalized growth (locus YNL153C, strain GIM3, active compounds read low): 0.73 (active) | normalized growth (locus YNL183C, strain NPR1, active compounds read low): 0.912 | normalized growth (locus YNL209W, strain ssb2, active compounds read low): 0.936 | normalized growth (locus YNL233W, strain BNI4, active compounds read low): 0.517 (active) | normalized growth (locus YNL248C, strain rpa49, active compounds read low): 0.936 | normalized growth (locus YNL250W, strain rad50, active compounds read low): 0.884 (active) | normalized growth (locus YNL271C, strain bni1, active compounds read low): 0.849 (active) | normalized growth (locus YNL298W, strain CLA4, active compounds read low): 0.823 (active) | normalized growth (locus YNL307C, strain MCK1, active compounds read low): 0.222 (active) | normalized growth (locus YNL322C, strain KRE1 (second series), active compounds read low): 0.904 (active) | normalized growth (locus YNR049C, strain mso1, active compounds read low): 0.914 (active) | normalized growth (locus YNR052C, strain pop2, active compounds read low): 0.877 (active) | normalized growth (locus YOL006C, strain TOP1, active compounds read low): 0.373 (active) | normalized growth (locus YOL012C, strain htz1): 0.448 | normalized growth (locus YOL147C, strain pex11, active compounds read low): 0.551 (active) | normalized growth (locus YOR001W, strain rrp6, active compounds read low): 0.89 (active) | normalized growth (locus YOR061W, strain CKA2, active compounds read low): 0.917 | normalized growth (locus YOR069W, strain VPS5, active compounds read low): 0.783 (active) | normalized growth (locus YOR070C, strain gyp1, active compounds read low): 0.93 | normalized growth (locus YOR080W, strain dia2, active compounds read low): 0.921 | normalized growth (locus YOR083W, strain WHI5, active compounds read low): 0.86 (active) | normalized growth (locus YOR106W, strain vam3, active compounds read low): 0.881 | normalized growth (locus YOR136W, strain idh2, active compounds read low): 0.851 (active) | normalized growth (locus YOR144C, strain elg1, active compounds read low): 0.717 (active) | normalized growth (locus YOR184W, strain ser1, active compounds read low): 0.459 (active) | normalized growth (locus YOR231W, strain MKK1, active compounds read low): 0.955 | normalized growth (locus YOR265W, strain rbl2, active compounds read low): 0.93 | normalized growth (locus YOR270C, strain vph1, active compounds read low): 0.592 (active) | normalized growth (locus YOR290C, strain snf2, active compounds read low): 0.787 (active) | normalized growth (locus YOR316C, strain cot1, active compounds read low): 0.86 (active) | normalized growth (locus YPL051W, strain arl3, active compounds read low): 0.908 (active) | normalized growth (locus YPL055C, strain LGE1, active compounds read low): 0.657 (active) | normalized growth (locus YPL078C, strain atp4, active compounds read low): 0.843 (active) | normalized growth (locus YPL106C, strain sse1, active compounds read low): 0.941 | normalized growth (locus YPL240C, strain hsp82, active compounds read low): 0.912 (active) | normalized growth (locus YPL256C, strain CLN2, active compounds read low): 0.969 | normalized growth (locus YPR119W, strain clb2, active compounds read low): 0.837 (active) | normalized growth (locus YPR141C, strain kar3, active compounds read low): 0.869 (active) | normalized growth (locus YPR163C, strain tif3, active compounds read low): 0.34 (active) | normalized growth (locus YPR167C, strain met16, active compounds read low): 0.782 (active) | normalized growth (strain wtn01, active compounds read low): 0.708 (active)
